Among the data in PubChem BioAssay AID1030 (National Center for Advancing Translational Sciences (NCATS), 2008) are Potency and activity, negative = inhibition values, retold here.

SMILES strings stand for the structures. Screen size: about 220,000 compounds; about 16,000 (7.3%) were called active. Entries that show only a call come without a potency. Roughly 25% stayed inconclusive and do not appear here. For the sample, actives were picked, then their nearest neighbours and some compounds at random. Unmarked numbers belong to inactive results. Calls come from the whole dose curve; as a rule, active = well fitted inhibition curve with a large enough effect (not every such curve was filed as active); inconclusive = small, poorly fitted or top-dose-only effect, or another doubt; inactive = no such curve, though single readings can be large or run the other way.
Potency is the fitted concentration of half-maximal effect.

The target of the assay is Aldehyde dehydrogenase 1A1 (Homo sapiens) (UniProt P00352). Put plainly: qHTS Assay for Inhibitors of Aldehyde Dehydrogenase 1 (ALDH1A1). The conditions noted are these: Purified ALDH1A1, NADH fluorescence, propionaldehyde substrate; series mostly up to 75.3 µM. Background: qHTS replaces the single test concentration by a dilution series.
Chain of Aldehyde dehydrogenase 1A1 (Homo sapiens) (P00352 whole entry, looked up): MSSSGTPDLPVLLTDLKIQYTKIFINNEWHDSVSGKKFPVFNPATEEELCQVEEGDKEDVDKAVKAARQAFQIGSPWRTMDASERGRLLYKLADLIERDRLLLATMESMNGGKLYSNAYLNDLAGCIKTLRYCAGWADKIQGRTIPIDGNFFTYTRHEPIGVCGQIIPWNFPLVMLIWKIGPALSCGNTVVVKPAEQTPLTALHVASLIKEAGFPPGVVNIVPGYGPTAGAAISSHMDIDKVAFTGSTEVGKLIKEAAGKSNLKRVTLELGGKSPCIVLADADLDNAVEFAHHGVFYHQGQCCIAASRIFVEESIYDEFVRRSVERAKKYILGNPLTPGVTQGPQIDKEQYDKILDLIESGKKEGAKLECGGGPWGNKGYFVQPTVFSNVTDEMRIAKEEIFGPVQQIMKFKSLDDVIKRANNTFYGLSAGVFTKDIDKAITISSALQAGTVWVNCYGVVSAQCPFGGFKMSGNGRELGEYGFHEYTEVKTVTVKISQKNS
As for `CNC(=O)c1[nH]cnc1C(=O)N[C@@H](CC(C)C)C(=O)OCc1ccccc1`, the Potency entry is “inactive”. In the case of `O=C(c1ccccn1)c1ncc(C(F)(F)F)cc1Cl`, the Potency entry is “inactive”. Consider `CCCCC(=O)Nc1ccc2c(c1)OCCO2`, for which the Potency entry is “inactive”. On to `O=C(NN1C(=O)C2C3C=CC(C3)C2C1=O)c1ccco1` (stereo not given), for which the Potency entry is “inactive”. The same measure, in the same setting: the value for `CC1(C)Cc2cccc(OCC(=O)N3CCN(c4ccc([N+](=O)[O-])cc4)CC3)c2O1` was 10 µM (active); that for `O=C(NCCSc1ccccc1)c1ccco1` was “inactive”; that for `c1ccc(Nc2n[nH]nc2-c2ccccc2)cc1` was “inactive”. For `CC1CCC(C(C)C)C(=O)/C1=C\c1ccc(NC(=O)CCC(=O)O)cc1` (stereo not given), the Potency result is “inactive”. Take `COc1ccc(-c2nnc(SCC(=O)c3ccco3)n2-c2ccccc2)cc1`: the Potency result is “inactive”. On to `CSc1nc(N)c(C#N)c(-c2ccccc2Cl)c1C#N`, for which the Potency was 14.1 µM (active). On to `CCN1C(=O)N[C@@H](CCc2ccccc2)C(C(=O)OC)=C1C`, for which the activity, negative = inhibition is 5.7% [at 13.5 µM].

Regarding `O=C(/C=C/NNC(=O)c1cccc(Br)c1)c1ccccc1`, the Potency is 2.82 µM (active).

Turning to `O=C(NC1CCCC1)C(c1ccc(N2CCOCC2)cc1)N(C(=O)c1ccco1)c1ccccc1F` (stereo not given), the Potency result was “inactive”. On to `COc1ccc(OC)c(C(=O)c2coc3ccc(OC)cc23)c1`, for which the Potency was 14.1 µM (active).

Regarding `O=C(/C=C/Sc1ncn[nH]1)c1ccc(Cl)cc1`, the Potency is 8.91 µM (active). With `NC(N)=Nc1nc2ccc(Br)cc2c(=O)[nH]1`, the Potency entry was “inactive”. For the molecule `CCOC(=O)CCCNC(=O)COC(=O)c1cc(Br)c(Br)s1`, the Potency result is “inactive”. As to `CCCSC1=C(C#N)C(c2ccccc2C)C(C(=O)OC)C(=O)N1` (stereo not given), the Potency result is “inactive”. With `Cc1ccc(S(=O)(=O)N(CC(=O)NCCSC2CCCCC2)c2ccccc2F)cc1`, the Potency result is “inactive”. In the case of `COCC(C)NC(=O)c1ccc(Cl)c(Cl)c1` (stereo not given), the Potency entry is “inactive”. In the case of `COc1ccc(OCc2cn3c(C)cc(C)nc3n2)cc1`, the Potency result was “inactive”. The same measure, in the same setting: the value for `O=C(O)c1cccc(NC(=O)c2cc(-c3cccc(Cl)c3)nc3ccccc23)c1` was “inactive”; that for `Cc1cc(=O)[nH]c(N/N=C/c2c(C)nn(-c3ccccc3Cl)c2Cl)n1` was 5.01 µM (active).

As to `COc1cccc(NC(=O)c2ccc(Cn3cc([N+](=O)[O-])cn3)o2)c1`, the Potency was 14.1 µM (active). Same read-out and setting: the value for `O=C(c1ccc(Cl)c(Cl)c1)N1CCCC1` was “inactive”; that for `Cc1ccc(-c2cc(=O)c3ccc(F)cc3[nH]2)cc1` was “inactive”. Regarding `O=C(CSc1nnc2ccc(-c3ccncc3)nn12)N1CCCCC1`, the Potency entry was “inactive”. The same measure, in the same setting: under `C=CCNc1scc(-c2ccccc2)[n+]1CC=C` stands “inactive”; under `CCOc1ccc(C(CC(=O)O)NC(=O)C23CC4CC(CC(C4)C2)C3)cc1OC` (stereo not given), “inactive”; under `Cc1nn(CC(=O)N/N=C/c2ccc(F)cc2)c(C)c1[N+](=O)[O-]`, “inactive”. `COc1ccc(N2C(=O)C(O)C2c2ccc(C)cc2)cc1` (stereo not given): the Potency entry was “inactive”. With `Cc1ccc2c(C(=O)CN3CCCC3)c(C)[nH]c2c1`, the Potency entry is “inactive”. In the case of `CC(C)NC(=O)NC(=O)CSc1nnc(-c2ccccc2F)n1N`, the Potency entry was “inactive”.

For the molecule `COc1ccc(C(=O)C2CCCN(C(=O)c3cc4nc(C)cc(C)n4n3)C2)cc1F` (stereo not given), the Potency entry was “inactive”. Still for that read-out and setting: the value for `O=C(NCCOCc1ccc(Cl)cc1)c1ncn[nH]1` was “inactive”; that for `COc1ccc(/C=C/CN2CCN(Cc3ccc(C)cc3)C(CCO)C2)cc1` (stereo not given) was “inactive”; that for `Cc1cccc(N2CCN(C(c3ccccc3)c3nnnn3CC3CCCO3)CC2)c1C` (stereo not given) was “inactive”.

As for `COc1ccc(/C=N/NC(=O)Nc2ccc3nsnc3c2)c(OC)c1`, the Potency entry is “inactive”. As for `COc1ccc(/C(O)=C2/C(=O)C(=O)N(CCCN(C)C)C2c2ccccc2)cc1OC` (stereo not given), the Potency entry was “inactive”. In the case of `CN(CC(=O)NC1CCCC1)S(=O)(=O)c1cnc[nH]1`, the Potency result was “inactive”.

Take `Cc1nn(CCOc2ccc(Br)cc2)c(C)c1[N+](=O)[O-]`: the Potency entry is “inactive”.

Consider `C=CCn1c(COc2ccc(F)cc2)nnc1SCC(=O)Nc1cccc(S(N)(=O)=O)c1`, for which the Potency result was “inactive”. Turning to `Nc1ccc(C(=O)NCc2ccccc2)cc1`, the Potency entry was “inactive”. On the same count and under the same terms, under `CCC(C(=O)OCC(=O)Nc1ccccc1-c1ccccc1)c1ccccc1` (stereo not given) stands “inactive”; under `CN1CCN(c2ccc(S(=O)(=O)Nc3ccccc3)cc2[N+](=O)[O-])CC1`, “inactive”. As for `COc1ccc(NS(=O)(=O)c2ccc(NC(=S)NC(=O)CC(C)C)cc2)cc1`, the Potency is 12.6 µM (active). Same read-out and setting: the value for `O=C(O)CC(SCC(=O)Nc1ccc(Br)cc1)C(=O)O` (stereo not given) was “inactive”; that for `COc1cccc(C(=O)Nc2c3c(nn2-c2cccc(C)c2C)CS(=O)(=O)C3)c1OC` was “inactive”; that for `Cc1ccc(S(=O)(=O)N2CCC(C(=O)N[C@@H](C)C(=O)NCc3ccco3)CC2)cc1` was “inactive”. As to `Cn1nnnc1SCC(=O)NNC(=O)c1ccc(Br)cc1`, the Potency entry was “inactive”. On the same count and under the same terms, under `CCc1ccc(Oc2nc([N+](=O)[O-])nn2C)cc1` stands “inactive”. As to `CN(C)CCCn1c(SCCN2C(=O)c3ccccc3C2=O)nc2ccccc2c1=O`, the Potency was 20 µM (active). On to `COc1ccc(/C(C)=N/NC(=O)CCC(=O)Nc2ccc(Cl)cc2Cl)c(OC)c1`, for which the Potency result was “inactive”. Take `O=C(c1ccc(F)cc1)N1CCC(n2nnc3ccccc32)CC1`: the Potency result is “inactive”.

In the case of `NC(=O)C1CCN(C(=O)COc2cccc3cccnc23)CC1`, the Potency entry is “inactive”. As for `CN(Cc1ccccc1)C(=O)CCc1ccccc1`, the Potency entry is “inactive”. Regarding `N#Cc1c(N)sc2c1CCN(C(=O)OCc1ccccc1)C2`, the Potency was 10 µM (active). Turning to `Cc1ccc(NS(=O)(=O)c2cccs2)cc1S(=O)(=O)N1CCCCCC1`, the Potency result was “inactive”. Still for that read-out and setting: under `COC(=O)c1nc(NC(=O)c2ccc(C(C)(C)C)cc2)n[nH]1` stands “inactive”. For `C/C(=N\Nc1nc(Nc2ccccc2)nc(N2CCOCC2)n1)c1cccs1`, the Potency entry was “inactive”.

For `CCn1c(Cc2cccs2)nnc1SCC(=O)c1ccc(C)cc1`, the Potency is 22.4 µM (active).

For the molecule `CCc1cccc(C)c1NC(=S)N(CCCN1CCN(C)CC1)Cc1cccs1`, the Potency result is “inactive”. With `CN(C)S(=O)(=O)c1ccc(NC(=O)COC(=O)Cn2[nH]c(=O)c3ccccc3c2=O)cc1`, the Potency was 28.2 µM (active). Take `O=C(CSc1nn(-c2ccc(F)cc2)c(=S)s1)NC1CCS(=O)(=O)C1` (stereo not given): the Potency entry is “inactive”. Regarding `NS(=O)(=O)c1ccc(CCNC(=O)CCCn2c(SCC(=O)N3CCCC3)nc3ccsc3c2=O)cc1`, the Potency result was “inactive”. Consider `COc1ccc(C(CC(=O)O)NC(=O)Cc2ccccc2)cc1` (stereo not given), for which the Potency entry was “inactive”. As for `CC(=O)c1ccc(NC(=O)CSC(=S)N2CCCC2)cc1`, the Potency result was “inactive”.

For the molecule `COC(=O)C1=C(C)N(C)C(=O)NC1c1ccc([N+](=O)[O-])o1` (stereo not given), the Potency was 25.1 µM (active). Same read-out and setting: under `COc1ccc(C(=O)Nc2ccc(N3CCC(C)CC3)cc2)cc1Br` stands “inactive”. Take `CCC(C)[C@@H](N)C(=O)O` (stereo not given in full): the Potency result is “inactive”.
